Experimental data taken from PubChem BioAssay AID1159580 (chemical genetic matrix, 2015).
Among all 5,500 compounds or so, about 2,000 (36%) were called active. Another 18% or so got no clear call; they are omitted. No stated cut-off is given here; in the data, active means normalized growth mostly below about 0.91 (no sharp cut-off); inconclusive means no clear call, values can overlap the other calls; inactive means mostly above about 0.92. This is one part of the list.

Assay: chemical genetic growth profiling, strain panel (AID 1159580);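 further: tested at 20 µM; growth read once vehicle control cultures reached saturation at 30 °C; 1 = growth at the plate median or of vehicle wells; lower values mean less growth of the strain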
Details: growth OD

Measured: normalized growth

CC(C)(Oc1ccc(CCNC(=O)c2ccc(Cl)cc2)cc1)C(=O)O
inactive: S. cerevisiae deletion strains, locus YJR075W, strain HOC1, hits give low values 1.02 | S. cerevisiae deletion strains, locus YKL009W, strain mrt4, hits give low values 1.02 | S. cerevisiae deletion strains, locus YKL068W, hits give low values 1.01 | S. cerevisiae deletion strains, locus YKL085W, strain MDH1 (second series), hits give low values 1.03 | S. cerevisiae deletion strains, locus YKL085W, strain MDH1, hits give low values 1.03 | S. cerevisiae deletion strains, locus YKL160W, strain elf1, hits give low values 0.961 | S. cerevisiae deletion strains, locus YKL190W, strain CNB1, hits give low values 1.01 | S. cerevisiae deletion strains, locus YKR001C, strain vps1, hits give low values 1.02 | S. cerevisiae deletion strains, locus YKR026C, strain gcn3, hits give low values 0.991 | S. cerevisiae deletion strains, locus YKR091W, strain srl3, hits give low values 0.996 | S. cerevisiae deletion strains, locus YLL001W, strain dnm1, hits give low values 0.975 | S. cerevisiae deletion strains, locus YLL026W, hits give low values 0.995 | S. cerevisiae deletion strains, locus YLL041C, strain sdh2, hits give low values 0.98 | S. cerevisiae deletion strains, locus YLR027C, strain aat2, hits give low values 0.977 | S. cerevisiae deletion strains, locus YLR039C, strain RIC1, hits give low values 1.03 | S. cerevisiae deletion strains, locus YLR058C, strain SHM2, hits give low values 1.01 | S. cerevisiae deletion strains, locus YLR102C, strain apc9, hits give low values 1.01 | S. cerevisiae deletion strains, locus YLR113W, strain HOG1, hits give low values 0.943 | S. cerevisiae deletion strains, locus YLR221C, strain rsa3, hits give low values 0.997 | S. cerevisiae deletion strains, locus YLR258W, strain gsy2, hits give low values 0.972 | S. cerevisiae deletion strains, locus YLR262C, strain YPT6 (second series), hits give low values 1.01 | S. cerevisiae deletion strains, locus YLR262C, strain YPT6, hits give low values 1.02 | S. cerevisiae deletion strains, locus YLR268W, strain sec22, hits give low values 1.01 | S. cerevisiae deletion strains, locus YLR320W, strain mms22, hits give low values 0.978 | S. cerevisiae deletion strains, locus YLR330W, strain CHS5, hits give low values 1.01 | S. cerevisiae deletion strains, locus YLR342W, strain FKS1 (second series), hits give low values 1.05 | S. cerevisiae deletion strains, locus YLR342W, strain FKS1, hits give low values 0.978 | S. cerevisiae deletion strains, locus YLR357W, strain rsc2, hits give low values 0.951 | S. cerevisiae deletion strains, locus YLR370C, strain arc18, hits give low values 0.983 | S. cerevisiae deletion strains, locus YLR371W, strain rom2, hits give low values 1.02 | S. cerevisiae deletion strains, locus YLR384C, strain iki3, hits give low values 0.972 | S. cerevisiae deletion strains, locus YLR418C, strain cdc73, hits give low values 1.06 | S. cerevisiae deletion strains, locus YML016C, strain PPZ1, hits give low values 1.02 | S. cerevisiae deletion strains, locus YML032C, strain rad52, hits give low values 1.01 | S. cerevisiae deletion strains, locus YML120C, strain ndi1, hits give low values 1.03 | S. cerevisiae deletion strains, locus YML124C, strain tub3, hits give low values 1.01 | S. cerevisiae deletion strains, locus YMR058W, strain fet3, hits give low values 0.995 | S. cerevisiae deletion strains, locus YMR078C, strain ctf18, hits give low values 1.01 | S. cerevisiae deletion strains, locus YMR125W, strain sto1, hits give low values 0.986 | S. cerevisiae deletion strains, locus YMR129W, hits give low values 0.982 | S. cerevisiae deletion strains, locus YMR205C, strain PFK2, hits give low values 0.977 | S. cerevisiae deletion strains, locus YMR223W, strain ubp8, hits give low values 1.01 | S. cerevisiae deletion strains, locus YMR231W, strain pep5, hits give low values 0.994 | S. cerevisiae deletion strains, locus YMR307W, strain GAS1, hits give low values 1.04 | S. cerevisiae deletion strains, locus YNL067W, strain RPL9B, hits give low values 1.01 | S. cerevisiae deletion strains, locus YNL071W, strain lat1, hits give low values 0.994 | S. cerevisiae deletion strains, locus YNL128W, strain TEP1, hits give low values 1.04 | S. cerevisiae deletion strains, locus YNL153C, strain GIM3, hits give low values 1.02 | S. cerevisiae deletion strains, locus YNL183C, strain NPR1, hits give low values 0.937 | S. cerevisiae deletion strains, locus YNL209W, strain ssb2, hits give low values 0.98 | S. cerevisiae deletion strains, locus YNL233W, strain BNI4, hits give low values 1.01 | S. cerevisiae deletion strains, locus YNL248C, strain rpa49, hits give low values 0.986 | S. cerevisiae deletion strains, locus YNL250W, strain rad50, hits give low values 1.02 | S. cerevisiae deletion strains, locus YNL271C, strain bni1, hits give low values 1.02 | S. cerevisiae deletion strains, locus YNL298W, strain CLA4, hits give low values 1.02 | S. cerevisiae deletion strains, locus YNL307C, strain MCK1, hits give low values 1.03 | S. cerevisiae deletion strains, locus YNL322C, strain KRE1 (second series), hits give low values 0.978 | S. cerevisiae deletion strains, locus YNL322C, strain KRE1, hits give low values 1.01 | S. cerevisiae deletion strains, locus YNR049C, strain mso1, hits give low values 0.971 | S. cerevisiae deletion strains, locus YNR052C, strain pop2, hits give low values 1.01 | S. cerevisiae deletion strains, locus YOL006C, strain TOP1, hits give low values 1.04 | S. cerevisiae deletion strains, locus YOL012C, strain htz1 0.932 | S. cerevisiae deletion strains, locus YOL147C, strain pex11, hits give low values 1.01 | S. cerevisiae deletion strains, locus YOR001W, strain rrp6, hits give low values 1.01 | S. cerevisiae deletion strains, locus YOR061W, strain CKA2, hits give low values 1.02 | S. cerevisiae deletion strains, locus YOR069W, strain VPS5, hits give low values 1.01 | S. cerevisiae deletion strains, locus YOR070C, strain gyp1, hits give low values 0.993 | S. cerevisiae deletion strains, locus YOR080W, strain dia2, hits give low values 0.983 | S. cerevisiae deletion strains, locus YOR083W, strain WHI5, hits give low values 0.922 | S. cerevisiae deletion strains, locus YOR106W, strain vam3, hits give low values 0.982 | S. cerevisiae deletion strains, locus YOR136W, strain idh2, hits give low values 1.02 | S. cerevisiae deletion strains, locus YOR144C, strain elg1, hits give low values 1.02 | S. cerevisiae deletion strains, locus YOR184W, strain ser1, hits give low values 1.06 | S. cerevisiae deletion strains, locus YOR231W, strain MKK1, hits give low values 0.988 | S. cerevisiae deletion strains, locus YOR265W, strain rbl2, hits give low values 0.983 | S. cerevisiae deletion strains, locus YOR270C, strain vph1, hits give low values 1.03 | S. cerevisiae deletion strains, locus YOR290C, strain snf2, hits give low values 0.977 | S. cerevisiae deletion strains, locus YOR316C, strain cot1, hits give low values 1.03 | S. cerevisiae deletion strains, locus YPL051W, strain arl3, hits give low values 0.984 | S. cerevisiae deletion strains, locus YPL055C, strain LGE1, hits give low values 1 | S. cerevisiae deletion strains, locus YPL078C, strain atp4, hits give low values 0.971 | S. cerevisiae deletion strains, locus YPL106C, strain sse1, hits give low values 0.934 | S. cerevisiae deletion strains, locus YPL240C, strain hsp82, hits give low values 0.989 | S. cerevisiae deletion strains, locus YPL256C, strain CLN2, hits give low values 1 | S. cerevisiae deletion strains, locus YPR119W, strain clb2, hits give low values 1.01 | S. cerevisiae deletion strains, locus YPR141C, strain kar3, hits give low values 1.01 | S. cerevisiae deletion strains, locus YPR163C, strain tif3, hits give low values 1.02 | S. cerevisiae deletion strains, locus YPR167C, strain met16, hits give low values 1.03 | S. cerevisiae deletion strains, strain wtn01, hits give low values 1.02 | S. cerevisiae strains, strain wild type, hits give low values 1.02
